# Screens as filed in PubChem BioAssay.
# PNC assembly inh: inhibitors of perinucleolar compartment assembly; PC3M PTB-GFP, PNC prevalence imaging, 16 h; active compounds read low; activity change (PNC), negative = inhibition, % at 10 µM; 140,000 tested, 3.1% active; AID 2417;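 active = readout at or below -70, meaning at least 70% loss of cells showing the perinucleolar compartment, a nuclear body marking cancer cells; inconclusive = readout between -30 and a set limit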;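 also: plate controls were DMSO wells for no effect and camptothecin positive control wells for full effect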
#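 Compounds are pinned in duplicate onto adhered PC3M cells stably expressing GFP-tagged PTB and incubated 16 h at 37 C. Cells are then fixed, nuclei stained with Hoechst, and PNC-positive cells counted.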
# ALDH1A1 block: inhibitors of human aldehyde dehydrogenase 1A1; P00352; Purified ALDH1A1, NADH fluorescence, propionaldehyde substrate; Potency, µM (series often up to 75.3 µM), for inactives: top-dose activity, negative = inhibition, most hits filed as inhibitors; 220,000 tested, 7.3% active;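 also: potency is read from the fitted curve at half-maximal effect; plate controls were no enzyme wells and a reference inhibitor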
# ALOX12 inhib: 12-hLO (ALOX12) enzyme inhibition; purified 12-hLO, xylenol orange hydroperoxide absorbance; Potency, µM (doses to about 57.1 µM), for the others: at the highest dose activity change, negative = inhibition, actives largely listed as inhibitors; 150,000 tested, 0.12% active; AID 1452; active = well fitted curve in the direction sought with a large enough effect; inconclusive = small, poorly fitted or top-dose-only effect, or another doubt; inactive = no such curve, though single readings can be large; an effect the other way counts as inactive or inconclusive; also: potency is read from the fitted curve at half-maximal effect; nearly all actives have a fitted effect of over 55% in size
# Target sequence (P18054 whole entry, looked up): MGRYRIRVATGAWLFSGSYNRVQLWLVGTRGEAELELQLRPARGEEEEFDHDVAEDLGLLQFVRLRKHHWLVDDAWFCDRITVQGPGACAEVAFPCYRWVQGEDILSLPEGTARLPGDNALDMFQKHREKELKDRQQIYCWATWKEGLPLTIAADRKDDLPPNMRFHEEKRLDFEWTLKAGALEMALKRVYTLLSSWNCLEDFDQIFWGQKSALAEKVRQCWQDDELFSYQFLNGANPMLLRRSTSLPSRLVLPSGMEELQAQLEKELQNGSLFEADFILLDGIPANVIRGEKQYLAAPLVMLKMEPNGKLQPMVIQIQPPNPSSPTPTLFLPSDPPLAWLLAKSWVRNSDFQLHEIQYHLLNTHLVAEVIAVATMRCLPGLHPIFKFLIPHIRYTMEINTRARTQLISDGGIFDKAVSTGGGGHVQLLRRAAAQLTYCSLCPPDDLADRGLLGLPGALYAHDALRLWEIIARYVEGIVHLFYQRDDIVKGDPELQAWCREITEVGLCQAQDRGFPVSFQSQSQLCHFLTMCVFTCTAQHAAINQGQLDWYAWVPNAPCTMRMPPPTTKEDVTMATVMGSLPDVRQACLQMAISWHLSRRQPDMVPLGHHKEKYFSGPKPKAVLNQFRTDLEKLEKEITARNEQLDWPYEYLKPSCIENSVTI
#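 Purified human 12hLO (150 nM), preincubated 15 min with compound, then 40 uM arachidonic acid for 30 min, room temperature, Hepes pH 7.0 with 0.01% Triton X-100. Hydroperoxide detected by ferrous iron/xylenol orange; 573/405 nm absorbance ratio gives reaction progress.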
# HPGD block: HPGD (human) dehydrogenase inhibition. P15428. purified HPGD, NADH fluorescence kinetic, PGE2 substrate. Potency, µM, for the others: at the highest dose activity change, negative = inhibition, hits mostly inhibitors. 150,000 tested, 4.3% active. AID 894; also: potency is read from the fitted curve at half-maximal effect
#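 NADH formation kinetics: reaction with 30 uM PGE2 and 1 mM NAD+ (final), 20 nM enzyme, Tris-HCl pH 8 with Tween 20, after 15 min compound preincubation at room temperature. Fluorescence change, last versus first of five reads.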
# IMPase Li cell: IMPase inhibition in cells with lithium potentiation; AID 1457; CHO-M1 cells, IP1 TR-FRET (IP-One), carbachol + lithium; 210,000 tested, 0.35% active; Potency, µM (series often up to 59.4 µM), for the others: top-dose activity, negative = IMPase inhibition, usual class: inhibitors; active = well fitted curve in the direction sought with a large enough effect; inconclusive = small, poorly fitted or top-dose-only effect, or another doubt; inactive = no such curve, though single readings can be large; an effect the other way counts as inactive or inconclusive;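 also: IP1 builds up when IMPase is blocked and the TR-FRET signal falls; potency is read from the fitted curve at half-maximal effect; plate controls were basal vehicle for no effect and high inhibitor control for full effect; nearly all actives have a fitted effect of over 50% in size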
#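 CHO cells stably expressing M1 receptor (2000/well) were cultured 16–30 h, then exposed to compounds with a small lithium addition for 30 min at 37C. IP1 was measured by TR-FRET competition; AC50 from Hill fits.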
# IMPase cell inh: IMPase inhibition in cells; P97697; CHO-M1 cells, IP1 accumulation, HTRF TR-FRET ratio; inhibition (IP1 accumulation), % at 46.1 µM; 120,000 tested, under 10 active; AID 901; active = well fitted curve in the direction sought with a large enough effect in the signal ratio, not every such curve was filed as active; inconclusive = small, poorly fitted or top-dose-only effect, or a change in a side signal; inactive = no such curve, though single readings can be large or run the other way; the % refers to the signal ratio;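 also: cells stimulated with carbachol in lithium chloride buffer; plate controls were DMSO basal wells for no effect and reference inhibitor wells for full effect; higher means more IMPase inhibition seen as more IP1 and lower FRET ratio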
#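 In this qHTS, compounds (final up to 46 uM) act on CHO-M1 cells that are then activated through the M1 receptor with carbachol, in pH 7.4 buffer containing 50 mM LiCl, for 30 min. IP1 accumulation is quantified by the IP-One immunoassay.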
# The depositor's hits bear a star; ? = inconclusive; . = no result shown; ! = not active in a repeat; [ ] = remark or other dose. In the library only some 11% were active in any assay of this set; here they are far more common. Unless noted, calls follow the shape of the dose curve; as a rule, active = well fitted inhibition curve with a large enough effect (not every such curve was filed as active); inconclusive = small, poorly fitted or top-dose-only effect, or another doubt; inactive = no such curve, though single readings can be large or run the other way. Unless noted, % is scaled to controls: 0 for no effect and ±100 for the full control effect.
SMILES,PNC assembly inh,ALDH1A1 block,ALOX12 inhib,HPGD block,IMPase Li cell,IMPase cell inh
CN1CCCN([C@@H](c2ccccc2)c2ccc(Cl)cc2)CC1,.,11%[20.9 µM],6%[25.6 µM],2%,24%,15[20.6 µM]
COc1cccc(N/C(SCc2ccccc2Cl)=C(/C#N)C(=O)NCc2cccs2)c1,-125*,-1%,3%,-9%,10%,.
Nc1nc(Cl)nc2c1ncn2[C@@H]1O[C@H](COP(=O)(O)OP(=O)(O)OP(=O)(O)O)[C@H](O)[C@H]1O,.,-5%,.,-5%,5%,.
FC(F)(F)c1cc(CO[C@@H]2CCCN[C@H]2c2ccccc2)cc(C(F)(F)F)c1,.,.,-2%,.,.,2
CC(=O)c1ccc(NC(=O)CCOc2ccccc2)cc1,.,.,.,.,.,2
Cc1ccc(S(=O)(=O)NCCC(=O)OCn2nnc3ccccc3c2=O)cc1,9,28µM*,-2%,-10%,23%[38.3 µM],0
Cn1nc(C(=O)NCc2cccnc2)c2ccccc2c1=O,-17,9%,1%,3%,-3%[38.3 µM],-3
CC(=O)N1N=C(c2ccncc2)CC1c1ccccc1O (stereo not drawn),.,-6%,.,.,15%,.
COC(=O)N1CCC2(CCCN(C(=O)Nc3cccc(F)c3)C2)CC1,.,1%,-1%,-4%,6%,.
CC(C)Sc1nnc(NC(=O)C2CC2)s1,?,0.05µM*,-10%,-26%,9%[38.3 µM],15
O=C(NCc1ccccc1)c1ccc(C2SCC(=O)N2Cc2ccccc2)cc1 (stereo not drawn),86,-6%,46%,10µM*,4%,17
COc1ccccc1NS(=O)(=O)c1cc(NC(=O)CC(C)(C)C)ccc1N1CCOCC1,.,-5%,.,.,-1%,.
Cc1ccccc1CSCC(=O)NCc1ccco1,24,16µM*,-8%,11µM*,0%,.
COCCn1c(SCC#N)nnc1-c1ccc(OC)cc1,-100*,4%,-9%,-8%,15%,-8
Nc1cc(S(=O)(=O)C(F)(F)F)ccc1C(=O)O,-127*,5%,-4%,-6%,8%[38.3 µM],4
CCN(C1CCS(=O)(=O)C1)S(=O)(=O)c1cccs1 (stereo not drawn),-107*,9%,7%,-8%,16%[38.3 µM],14
Cc1ccc(/C=C2/NC(=O)N(c3ccccc3)C2=O)o1,-2,10µM*,-7%,-21%,8%[38.3 µM],1
Oc1csc(Cc2nc(-c3ccc(Br)cc3)cs2)n1,.,28µM*,.,.,-13%,.
C=CCOC(=O)[C@H](O)[C@@H](O)C(=O)OCC=C,.,0%,.,-3%,5%,.
O=C1[C@@H]2[C@H]3[C@H](O)[C@H](O)C/C(=N/OC[C@@H](O)COCc4ccco4)[C@H]3CC[C@H]2C(=O)N1c1ccc(F)cc1F,.,5%[13.5 µM],.,.,.,.
COc1cc(N=Nc2cccc(S(N)(=O)=O)c2)c2ccccc2c1N,.,7.9µM*!,?,-12%,0%,.
CCOc1ccc2nc(SC3CC(=O)N(c4ccc(OC)cc4)C3=O)sc2c1 (stereo not drawn),51,16µM*,5%,-27%,12%[38.3 µM],-2
CC(=O)c1sc(NC(=O)C(C)(C)C)nc1C,25,6%,2%,2%,-11%,?
CC(=O)Nc1cccc(NC(=O)C2CC3CCC2C3)c1 (stereo not drawn),-23,2%,2%,-29%,7%[38.3 µM],9
CS(=O)(=O)Nc1cccc(-c2cc(Nc3ccccc3)ncn2)c1,.,1%,.,.,-11%,.
SMILES,PNC assembly inh,ALDH1A1 block,ALOX12 inhib,HPGD block,IMPase Li cell,IMPase cell inh
CCCCC1=CC2=C(c3ccco3)C(=O)C(C)(OC(=O)c3ccc(OC)cc3)C(=O)C2=CN1Cc1ccccc1 (stereo not drawn),.,1%[13.5 µM],-6%[11.4 µM],-8%,-12%,.
CC1CCc2nc(NC(=O)CN3CCN(Cc4ccc5c(c4)OCO5)CC3)sc2C1 (stereo not drawn),38,14µM*,-11%,-18%,-3%[38.3 µM],12
C=CCNS(=O)(=O)c1ncnc2nc[nH]c12,.,8%[13.5 µM],-3%[11.4 µM],-5%,-3%,.
C#CCCCO/N=C1/C[C@@H](O)[C@@H](O)[C@@H]2[C@H]3C(=O)N(c4ccc(F)cc4F)C(=O)[C@@H]3CC[C@H]12,.,9%[13.5 µM],.,.,.,.
COc1ccccc1OCC(=O)Nc1ccc2c(c1)C(=O)N(CC1CCCO1)C2=O (stereo not drawn),.,4.5µM*,.,.,4%,.
CCOC(=O)c1[nH]c(C)c(C(=O)OCC(=O)N2CCc3ccccc32)c1C,4,-1%,-1%,2%,32%[38.3 µM],-2
CCOc1ccc(C(CC(=O)O)NC(=O)c2sc3ccccc3c2Cl)cc1 (stereo not drawn),?,-13%,-4%,-29%,8.9µM*,-29
COC(=O)c1ccc(=O)n(CC(=O)c2ccc(Cl)cc2)c1,.,5%,.,.,-4%,.
COc1ccc(-c2nnc(SCC(=O)NC(=O)NCc3ccco3)o2)cc1,-6,22µM*,1%,20µM*,-29%[38.3 µM],2
O=C1c2ccccc2S(=O)(=O)N1CC(O)COc1ccc(Cl)cc1 (stereo not drawn),-17,?,-20%,.,.,4
Cc1cc(/C=C2\SC(=Nc3ccc(F)cc3)NC2=O)c(C)n1-c1ccc(S(N)(=O)=O)cc1,-99*,?,-30%,-10%,32%[38.3 µM],0
Clc1ccc(-c2nn3c(C4COc5ccccc5O4)nnc3s2)cc1 (stereo not drawn),2,7.9µM*,-13%,13µM*,-5%[38.3 µM],4
Cc1ccc2c(c1)-c1c(ssc1=S)C(C)(C)N2C(=O)c1ccco1,-100*,10µM*,1%,8.9µM*,15%,-2
CCOC(=O)c1c(NC(=O)CSc2nnc(Cc3ccccc3)o2)sc(C)c1C,-20,16µM*,-2%,-21%,16%,14
O=C(Nc1ccc(Br)cc1)c1cccc(S(=O)(=O)N2CCc3ccccc32)c1,.,.,.,.,.,1
COc1ccc(-c2cc(C(=O)N3CC4(C)CC3CC(C)(C)C4)no2)cc1OC (stereo not drawn),13,-15%,-3%,-25%,13%[38.3 µM],3
Cc1ccc(Nc2c(-c3ccc(N4CCOCC4)cc3)nc3ncccn23)cc1C,-102*,17%,-1%,60%,?,-1
Nc1nc(SCc2ccc([N+](=O)[O-])cc2)c2ncn([C@@H]3O[C@H](CO)[C@H](O)[C@H]3O)c2n1,.,-13%,.,25µM*,-18%,.
Cc1ccc(CNC(=O)/C=C/c2ccc(Br)o2)cc1,46,3.5µM*,-5%,-28%,-1%,.
Cc1ccc(O)c(NC(=O)c2ccc(Br)c(S(=O)(=O)N3CCCCC3)c2)c1,.,.,.,.,.,8
CCCCc1nc2c(c3c1C[C@H](C)OC3)CN(S(=O)(=O)c1ccc(C#N)cc1)CC2,.,14%[13.5 µM],0%[11.4 µM],-4%,9%,.
Nc1c(C(=O)c2ccccc2)sc2snc(SCC(=O)c3ccccc3)c12,-27,10µM*,?,-29%,1%[38.3 µM],3
CCc1nc2oc3cc(OC)ccc3c(=O)c2c(=O)n1-c1ccccc1,33,12%,-3%,-8%,24%[38.3 µM],-1
CCOc1ccc(C=Nc2cccc3ncccc23)cc1,.,18µM*,.,.,22%,.
